esBAF inh – inhibitors of esBAF chromatin remodeling in mouse ES cells; 350,000 compounds, 2% hits; reporter increase, % at 12.5 µM; Bmi1-luciferase knock-in reporter, 24 h; 100% = twice the neutral-well signal; in the data active = activation above about 40%; inconclusive = no clear call, values can overlap the other calls;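 note: 0% = median of the plate's neutral control wells and 100% = double that signal; a rise in the Bmi1 reporter signal indicates esBAF inhibition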
Wnt bcat act – activators of Wnt/beta-catenin signaling; 300,000 compounds, 1.2% hits; Wnt/beta-catenin reporter cell assay, activator, plate reader; activation, % at 9.35 µM; in the data active = activation above about 30%, passing the limit was not always enough; inconclusive = no clear call, values can overlap the other calls;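 note: 0% = neutral control wells and 100% = positive control wells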
MLL AF4-AF9 inh – inhibitors of human MLL-AF4/AF9 interaction; P42568; AlphaScreen, biotin-AF4 peptide binding to FLAG-AF9; inhibition, % at 10 µM; 350,000 compounds, 0.47% hits;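 active = every replicate reaching a set inhibition limit, whatever the replicate mean, cut at about 25% in these data; inconclusive = mean inhibition reaches that limit but some replicates miss it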;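 note: 0% = plate neutral control median and 100% = total signal loss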
Ecoli rRNA inh – inhibits bacterial ribosomal RNA function over humanized ribosomes; E. coli WT GFP vs humanized-ribosome RFP mutants, fluorescence, 24 h; stronger effect = lower value; DMSO median 0, no signal -100; GFP signal change (wild-type ribosome), % (test concentration not listed); 350,000 compounds, 1.6% hits; AID 720706;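 active = significant combined selectivity score with lowered wild-type GFP, culture density cut under 30%, mutant RFP and density less affected; inactive = any of these conditions unmet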
MITF TRPM1 HTS – activators of MITF-driven TRPM1 promoter activity in SK-MEL-5 cells | SK-MEL-5 TRPM1-promoter luciferase, 24 h; % of positive control, neutral wells = 0 | activation, % at 12.5 µM | 300,000 compounds, 0.75% hits | AID 588334;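 active = mean activation of at least 80% with every replicate also reaching 80%; inconclusive = mean reaches 80% but some replicate falls short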;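 note: 0% = neutral control wells and 100% = parthenolide positive control wells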
Starred values were filed as active, the others as inactive; u = inconclusive; x = not tested or not shown; ! = repeats disagree. Most compounds without a hit are left out; they make up all but 3.7% or so of the library.

SMILES	esBAF inh	Wnt bcat act	MLL AF4-AF9 inh	Ecoli rRNA inh	MITF TRPM1 HTS
C[C@H](CO)N1C[C@H](C)[C@@H](CN(C)C(=O)c2ccccn2)Oc2ncc(-c3ccc(F)cc3)cc2C1=O	4	x	-1	-3	x
O=[N+]([O-])c1cc(-c2nnc(Nc3ccccc3)c3ccccc23)ccc1N1CCOCC1	x	-3	12	-6	-14
COc1ccccc1N1CCN(C(=O)CCc2nnc3ccc(N4CCC(C)CC4)nn23)CC1	10	-2	3	-23*	-23
COc1cccc(S(=O)(=O)N[C@@H]2CC[C@@H](CCn3cc(-c4ccccc4)nn3)O[C@@H]2CO)c1	7	x	1	0	x
CC1CCN(S(=O)(=O)c2nnc(NC(=O)COc3ccccc3)s2)CC1	-4	-1	-11	2	0
CC1CCc2sc(C(=O)N(C)CC(=O)Nc3cccc(F)c3)cc2C1 (configuration not stated)	10	3	-6	-21	6
CS(=O)(=O)N1CCC(C(=O)Nc2ccc(C(N)=O)cc2)CC1	0	-1	-6	12	-2
CSCc1ccc(C(=O)Nc2cccc(C)c2C)cc1	x	34*	x	x	112*
Nc1ccc(Cl)c(-c2nc3ncccc3o2)c1	u	-4	x	x	38
COC(=O)c1ccc(NC(=O)CN2C(=O)NC3(CCC(C)CC3)C2=O)cc1 (configuration not stated)	-3	-2	1	x	3
COc1cccc(-c2ccc3c(c2)[C@H]2[C@H](CCN2C(=O)c2ccccn2)[C@H](CO)N3)c1	45*	x	-7	-8	x
C/C(=N\NC(=O)c1cc(C)nc2ccccc12)c1ccccn1	-61	1	0	-24*	-88
CCNC(=O)c1cc2c(c(-c3cccc(-c4cc5ccccc5o4)c3)n1)[C@H](CCO)N(C(=O)NC(C)C)C2	x	-1	0	21	x
COc1ccc(C2(c3ccc(OC)cc3)NC(=O)N(CC(=O)NC3(C#N)CCCC3)C2=O)cc1	-7	21	2	-2	0
O=C(NC1CCCCC1)c1ccc(-c2ccccc2[N+](=O)[O-])o1	89*	25	6	-14	11
Cc1ccc(NC(=O)C(C)c2ccc(-c3ccccc3)c(F)c2)c(C)c1 (configuration not stated)	-5	1	x	x	1
Cc1ccc(N2C(=O)c3ccccc3NC2C(C)Cc2ccc3c(c2)OCO3)cc1 (configuration not stated)	52*	x	x	x	x
CCOc1ccc(N(CC(=O)Nc2ccc(C)cc2)S(C)(=O)=O)cc1	80*	17	2	8	66
O=C(CN1C(=O)NC2(CCCCC2)C1=O)Nc1ccc2c(c1)OCCCO2	u	44*	-1	3	130*
COc1cc(O)c2c(=O)c(-c3ccc(O[C@@H]4O[C@H](CO)[C@@H](O)[C@H](O)[C@H]4O)cc3)coc2c1	25	36*	-4	6	73
CSc1ccc(/C=N/N2CCN(C)CC2)cc1	10	32*	8	-3	49
CC[n+]1c(/C=C/c2c[nH]c3ccccc23)ccc2cc(C)ccc21	x	-28	26*	50	-73
Cc1ccc(S(=O)(=O)N[C@@H]2CC[C@H](CC(=O)N3CCN(c4ccccc4)CC3)O[C@@H]2CO)cc1	8	x	2	-5	x
O=C(O)c1ccc(-c2noc(-c3cccc(C(F)(F)F)c3)n2)cc1	-2	6	0	-4	77
Cc1ccccc1-c1ccc([C@H]2[C@@H](CO)N3CCCCN(C(=O)Nc4cccc(F)c4)C[C@H]23)cc1	-13	x	10	x	x
SMILES	esBAF inh	Wnt bcat act	MLL AF4-AF9 inh	Ecoli rRNA inh	MITF TRPM1 HTS
Cc1ccc(S(=O)(=O)Nc2cccc3c2O[C@H](CN(C)Cc2ccc(C(=O)Nc4ccccc4N)cc2)[C@@H](C)CN([C@H](C)CO)C3=O)cc1	x	x	2	-3	x
N#C[C@H]1[C@@H](c2ccc(C#CC3CCCCC3)cc2)[C@H](CO)N1S(=O)(=O)c1ccccc1	0	x	1	0	x
Cc1nn(CC(=O)N2CCC(C)CC2)c(=O)c2nn(-c3ccccc3)c(C)c12	3	-3	-3	8	-7
C[C@H](CO)N1C[C@H](C)[C@H](CN(C)S(=O)(=O)c2cn(C)cn2)Oc2ccc(NC(=O)Nc3ccc4c(c3)OCO4)cc2CC1=O	2	x	x	1	x
CC(=O)c1cccc(NC(=O)CCc2nnc3ccc(NCc4ccc5c(c4)OCO5)nn23)c1	x	-4	-1	7	-2
Cn1c(C(=O)Nc2ccccc2)cc2sccc21	-10	51*	x	x	32
Cc1ccc(-c2csc(C(O)c3ccccc3)n2)cc1C (configuration not stated)	53*	2	-7	-26	x
O=c1[nH]c(Cc2ccc(F)cc2)nc2scc(-c3ccc(F)cc3)c12	47*	3	-5	3	7
